Measured values as given in PubChem BioAssay AID2508 (National Center for Advancing Translational Sciences (NCATS), 2010).
Results filed as inconclusive are left out. Active and inactive are the calls of the source. Calls come from the whole dose curve; as a rule, active = well fitted inhibition curve with a large enough effect; inconclusive = small, poorly fitted or top-dose-only effect, or effect the other way; inactive = no such curve, though single readings can be large or run the other way.

experiment: Confirmatory Assay for General miRNAs Modulators and/or Inhibitors/Activators of miR-21; conditions: HeLa miR-21 FLuc reporter, luminescence, 48 h; series mostly up to 38.3 µM
Source text: MLSCN Grant: 1 R21 NS059478-01 Assay Provider: Qihong Huang, The Wistar Institute NCGC Assay Overview: MicroRNAs (miRNAs) are endogenously encoded small (~20-25 nucleotides), nonprotein-coding RNAs that are involved in post-transcriptional repression of target messenger RNAs (mRNAs) (Le and Hannon, 2004). Estimated to be involved in the regulation of 30% of all protein-coding mRNAs (Filipowicz et al., 2008), miRNAs play a significant role in many biological processes including cellular differentiation and tissue development (Ghildiyal and Zamore, 2009).
NCGC Assay Protocol Summary: Reagents: HeLa cells stably expressing firefly luciferase (FLuc) under the control of a CMV promoter (upstream) and a miR-21 binding sequence directly downstream of the gene. These cells endogenously express miR-21. Control compounds used were compound C3 (provided by collaborator), N6-phenyladenosine (MP Biomedicals, 0215379625), and DMSO. Assay Summary: 6uL of HeLa miR-21-FLuc cells in assay buffer (DMEM, Invitrogen #21063-029; 10% FBS, HyClone #SH30071.03) were dispensed at 2000cells/well (3.3 x 10^5 cells/mL) into Greiner solid-white TC-treated 1536-well plates using a Multidrop Combi (Thermo Fisher Scientific). Plates were incubated for one hour at 37 degree Celsius, 95% humidity, 5% CO2. These assay plates were then treated with 23nL of compound or DMSO using a Kalypsys pin tool, which allows for delivery of a 24-point titration of each compound to the assay plate, with a final compound concentration ranging from approximately 40uM to 5pM. Assay plates were then incubated for 48 hours. After incubation, plates were allowed to come to RT for one hour prior to delivery of 3uL of 3X luciferase detection reagent. After a 15 minute incubation to allow for cell lysis, luciferase activity was measured using a ViewLux CCD imager (PerkinElmer), with an average exposure time of 2-12 seconds. Keywords: NIH Roadmap, MLPCN, MLSMR, qHTS, miR-21, microRNA, firefly luciferase, FLuc.

| SMILES | Potency |
| --- | --- |
| Cc1ccc(-c2nc(NCc3ccco3)n(S(C)(=O)=O)n2)cc1 | 7.98 µM (active) |
| Cc1nnc(SCc2nc(N)nc(Nc3ccccc3)n2)s1 | 22.5 µM (active) |
| CC(C)COc1ccc(C(=O)Nc2cc(-c3ccccc3)no2)cc1 | 3.56 µM (active) |
| COc1ccc(OCC(=O)Nc2ccc(-c3nc4cc(C)c(C)cc4o3)cc2)cc1 | 0.4 µM (active) |
| COc1ccc(NC(=O)c2ncn(-c3ccccc3)n2)cc1Cl | 12.6 µM (active) |
| Nc1c(-c2nc(-c3ccncc3)no2)nnn1CC(=O)Nc1ccccc1 | inactive |
| COc1ccc(-c2nc(SCc3ccccc3)n(S(C)(=O)=O)n2)cc1 | 10 µM (active) |
| O=C(CSc1nnc(-c2ccc(O)cc2)o1)Nc1ccccc1Br | 1.79 µM (active) |
| COc1ccccc1NC(=O)C/C(C)=N/NC(=O)c1ccccn1 | inactive |
| COc1ccccc1NC(=O)c1sc2nc3c(cc2c1N)CN(Cc1ccccc1)CC3 | inactive |
| Cc1ccc(NC(=O)Cn2nnc(-c3nc(-c4ccc(Cl)cc4)no3)c2N)cc1C | inactive |
| Cc1ccc(SCC(=O)Nc2ccc3oc(-c4ccc(F)cc4)nc3c2)cc1 | 15.9 µM (active) |
| O=C(CSc1nnc(-c2ccc(C(F)(F)F)cn2)o1)Nc1cccc(Cl)c1 | 2.25 µM (active) |
| NC(=O)c1ccccc1NC(=O)c1ccc(-c2ccc(Br)cc2)o1 | 2.83 µM (active) |
| Cc1c(-c2nc(-c3ccc(C(F)(F)F)cc3)no2)n(C)oc1=O | 0.318 µM (active) |
| Cc1cccc(-c2nnc(SCC(=O)Nc3ccc(C)c(C)c3)o2)c1 | 3.18 µM (active) |
| Cc1ccc(-c2nsc(SCC(=O)Nc3ccc4c(c3)OCO4)n2)cc1 | 17.9 µM (active) |
| COc1cccc(-n2nnc(-c3nc(-c4cccs4)no3)c2N)c1 | 0.895 µM (active) |
| CN(C)c1ccc(CNc2nc(-c3ccco3)nn2S(C)(=O)=O)cc1 | 6.34 µM (active) |
| COc1ccccc1C(=O)n1nc(-c2ccco2)nc1NCc1ccc(Cl)cc1 | 12.6 µM (active) |

| SMILES | Potency |
| --- | --- |
| Nc1c(-c2nc(-c3ccccc3Cl)no2)nnn1-c1ccccc1F | 0.798 µM (active) |
| Cc1ccc(CNc2nc(-c3ccco3)nn2S(C)(=O)=O)cc1 | 4 µM (active) |
| Cc1cc(C)cc(NC(=O)CSc2nnc(CNC(=O)c3ccco3)o2)c1 | inactive |
| Cc1ccc(CNc2nc3nc(C)c(Cl)c(C)n3n2)cc1 | 4 µM (active) |
| Nc1c(-c2nc(-c3cccs3)no2)nnn1-c1cccc(F)c1 | 0.318 µM (active) |
| c1ccc(C2=Nn3c(nnc3-c3cc(-c4ccccc4)n[nH]3)SC2)cc1 | inactive |
| COc1ccc(NC(=O)CSc2nc(SC)ns2)c(OC)c1 | 4 µM (active) |
| Cc1ccc(Nc2ncnc(N)n2)cc1C | 11.3 µM (active) |
| O=S(=O)(c1ccc(F)cc1)n1ccc(-c2cnc(-c3ccccc3)s2)n1 | 5.65 µM (active) |
| COCC(=O)Nc1c(C(=O)Nc2ccc3c(c2)OCCO3)oc2ccccc12 | 0.449 µM (active) |
| Cc1cccc(OCc2nnc(SCC(=O)Nc3ccc(N4CCOCC4)cc3)o2)c1 | inactive |
| Cc1ccccc1OCCn1cnc2c(N)ncnc21 | inactive |
| CSc1nsc(SCC(=O)Nc2ccc(F)cc2F)n1 | 7.98 µM (active) |
| Cc1cc(C)cc(NC(=O)CSc2nnc(-c3ccccc3C)o2)c1 | 5.65 µM (active) |
| Cc1c(-c2nsc(NC(=O)c3cccs3)n2)nnn1-c1ccc(F)cc1 | 0.565 µM (active) |
| COc1ccc(NCc2cccn2-c2nnc(N3CCC(C)CC3)s2)c(OC)c1 | 3.56 µM (active) |
| COc1cc(-c2nc3cnccn3c2Nc2ccc(C(C)C)cc2)ccc1O | 2.83 µM (active) |
| O=C(Nc1nnc(S(=O)(=O)N2CCCC2)s1)c1ccc(F)cc1 | inactive |
| Cn1c(=O)[nH]c2cc(-c3noc(-c4ccc(F)cc4)n3)ccc21 | 10 µM (active) |
| Cc1c(-c2nnc(SCC(=O)Nc3ccccc3F)o2)nnn1-c1ccc(F)cc1 | 3.56 µM (active) |
